Hits are enriched below; roughly 3.8% of the tested compounds scored in any of these assays.
KLK7 zymogen act: proKLK7 zymogen activators, primary screen, biochemical, fluorescence intensity | Kallikrein-7 (Homo sapiens), P49862 | purified proKLK7, EDANS-DABCYL substrate fluorescence; 100% is mature enzyme control, 0% vehicle | activation, % at 7 µM | 0.9% of 370,000 active | AID 652039, 2013;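 active means activation above the mean of all tested compounds plus 3 SD, computed per campaign excluding outliers beyond control limits, cut at about 13% in these data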
Target sequence (P49862 whole entry, looked up): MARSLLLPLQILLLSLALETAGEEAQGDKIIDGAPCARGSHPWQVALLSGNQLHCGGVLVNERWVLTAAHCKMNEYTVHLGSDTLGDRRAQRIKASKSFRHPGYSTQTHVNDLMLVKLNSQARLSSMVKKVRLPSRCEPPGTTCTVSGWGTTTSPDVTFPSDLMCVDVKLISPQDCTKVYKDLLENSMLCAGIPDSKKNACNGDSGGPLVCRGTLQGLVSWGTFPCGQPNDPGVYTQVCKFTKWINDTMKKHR
ADAM17 inh: ADAM17 inhibitors, primary screen, biochemical, QFRET; Disintegrin and metalloproteinase domain-containing protein 17 (Homo sapiens), P78536; recombinant ADAM17, EDANS/DABCYL FRET peptide cleavage; inhibition, % at 6.95 µM; 0.83% of 370,000 active; AID 720648, 2013;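 active means inhibition above the mean of compounds lying between control limits plus 3 SD, set per campaign, cut at about 8.5% in these data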
rRNA inh HTS: reduced GFP signal of wild-type E. coli, primary screen, bacterial rRNA inhibitor project, GFP/RFP fluorescence, OD600, single point; E. coli WT GFP vs humanized-ribosome RFP mutants, 24 h; active compounds read low; DMSO median 0, no signal -100; GFP signal change (wild-type ribosome), % (no concentration beside the values); 1.6% of 350,000 active; AID 720706, 2013;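 active means significant combined selectivity score with lowered wild-type GFP, culture density cut under 30%, mutant RFP and density less affected; inactive means any of these conditions unmet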
FGF22 binding-1: binders of human FGF22 protein, primary screen, FGF22 synaptogenesis inhibitor project, biophysical, thermal shift, single point; Fibroblast growth factor 22 (Homo sapiens), Q9HCT0; recombinant FGF22 thermal shift, SYPRO orange fluorescence; percent of sucrose octasulfate shift, DMSO zero; activity (Tm shift, normalised), % at 9.99 µM; 1.5% of 340,000 active; AID 651658, 2012;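 active means mean Tm shift, scaled 0 neutral to 100 positive control, at about 1.3% or above, every replicate too, limit read from the data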
Target sequence (Q9HCT0 whole entry, looked up): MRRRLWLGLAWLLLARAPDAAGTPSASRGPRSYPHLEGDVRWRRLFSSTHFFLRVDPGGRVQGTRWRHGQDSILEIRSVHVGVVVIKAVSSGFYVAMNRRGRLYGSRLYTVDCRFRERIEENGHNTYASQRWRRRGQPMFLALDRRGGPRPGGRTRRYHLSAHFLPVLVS
ADAM10 inh: human ADAM10 inhibitors, primary screen, biochemical, QFRET, HTS; inhibition, % at 7 µM; 0.62% of 370,000 active; Disintegrin and metalloproteinase domain-containing protein 10 (Homo sapiens), O14672; recombinant ADAM10, EDANS/DABCYL FRET peptide cleavage, 3 h;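 active means inhibition above a per-campaign cutoff equal to the mean of compounds falling between control-based bounds plus 3 SD, cut at about 20% in these data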
FGF22 binding-2: binders of human FGF22 protein, dose response, FGF22 synaptogenesis inhibitor project, biophysical, thermal shift, cherry-pick retest. shares compounds with FGF22 binding-1. recombinant FGF22 thermal shift, SYPRO orange fluorescence. thermal shift activity, °C (ΔTm) at 38 µM. 2% of 1,000 active;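 active means fitted rise in melting shift crosses a set limit at or below the top valid dose tested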
TSA no protein: compound-only thermal shift signal without protein, dose response, artefact control for FGF22 binder project, biochemical, cherry-picked samples, RT-PCR instrument; AC50, µM (top dose mostly 38 µM); shares compounds with FGF22 binding-1; compound-only SYPRO orange thermal shift counter-screen, no protein; 2% of 1,000 active;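 active means rising signal whose fitted curve reaches the 0.54 level within the top valid dose, showing a melting point, actives reach about 13 µM in these data; inactive means the rest, including activity in the opposite direction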; further: value is where the raw curve crosses a fixed level and not half-maximal
Of the large screens only hits and unclear results are named; the others gave an inactive call (follow-up assays come after a bar, where shown).

CC=Cc1ccc2n(c1=O)C[C@@H]1[C@@H](CO)[C@H](C(=O)OC)[C@H]2N1C(=O)CC (mixture of isomers)	none (no result: KLK7 zymogen act, ADAM17 inh, ADAM10 inh)
FC(F)(F)c1cccc(NC2=NCCS2)c1	FGF22 binding-1 43.5
O=C(c1ccc(N2CCCCC2)c([N+](=O)[O-])c1)N1CCC2(CC1)OCCO2	none
Cc1ccc(-n2c(O)c(C=Nc3ccc(S(N)(=O)=O)cc3)c(=O)[nH]c2=O)cc1	FGF22 binding-1 43.0
O=C(Cc1ccccn1)N1CCCCN2[C@H](CO)[C@H](c3ccc(C#Cc4ccccc4)cc3)[C@@H]2C1	none (no result: KLK7 zymogen act, ADAM17 inh, ADAM10 inh)
Cc1oc(-c2ccc(F)cc2F)nc1CN1C[C@@H]2C[C@@H](C1)c1cccc(=O)n1C2	FGF22 binding-1 43.6
COc1cccc(C(=O)C2CCCN(Cc3cccc(C)n3)C2)c1 (stereo not given)	FGF22 binding-1 44.2
CC1CCCN(c2ccc(C(=O)N3CCC4(CC3)OCCO4)cc2[N+](=O)[O-])C1 (stereo not given)	rRNA inh HTS -29.5
Fc1ccc(CNCCc2ccccc2F)cc1	none
CN1C(=O)C(=Cc2ccc(SC3CCCCC3)o2)C(=O)N(C)C1=O	FGF22 binding-1 43.2 (no result: rRNA inh HTS)
Cc1nn(Cc2ccccc2)c(C)c1C(=O)OCC(=O)Nc1cc(S(C)(=O)=O)ccc1Cl	FGF22 binding-1 43.2
Cc1ccc(/C=C2\C(=O)NC(=O)N(CC3CCCO3)C2=O)s1 (stereo not given)	none
CN1C(=O)C(=Cc2ccc(N3CCCCC3)o2)C(=O)N(C)C1=S	none (no result: rRNA inh HTS, FGF22 binding-1)
CN(C)C(=O)Oc1c(Cl)cc(Cl)c2ccccc12	none (no result: rRNA inh HTS, FGF22 binding-1)
CCCCC/C(=N/O)c1c(C)[nH]c2ccccc12	rRNA inh HTS -20.9
CCN1[C@@H]2c3ccc(-c4cccc(OC)c4)c(=O)n3C[C@H]1[C@H](CO)[C@H]2C(=O)OC	none (no result: KLK7 zymogen act, ADAM17 inh, ADAM10 inh)
O=C(c1ccc(Cl)cc1)C1CCCN(Cc2cccc3ncccc23)C1 (stereo not given)	none
O=c1cccc2n1CC1CC2CN(Cc2c(F)cccc2Cl)C1 (stereo not given)	none
COC(=O)[C@H]1[C@H](CO)[C@H]2Cn3c(cccc3=O)[C@@H]1N2C(=O)C1CCCC1	none (no result: KLK7 zymogen act, ADAM17 inh, ADAM10 inh)
CCCCn1nnnc1C(CCSC)N1CCC(n2c(=O)[nH]c3ccccc32)CC1 (stereo not given)	none
OC(CNCCc1c[nH]c2ccccc12)c1ccccc1 (stereo not given)	FGF22 binding-1 1.4 | FGF22 binding-2 inactive | TSA no protein inactive
Cc1nc(Cl)sc1C(=O)Nc1ccc2ccccc2c1	rRNA inh HTS -30.7
N/C(=N\[N+](=O)[O-])N1CCN(C(=O)c2ccccc2)CC1	none
CCCN1CCCC(C(=O)c2cc(C)c(OC)c(C)c2)C1 (stereo not given)	none
CCCCCCC(=O)N/N=C/c1c(O)n(C(C)CC)c(=S)[nH]c1=O (stereo not given)	rRNA inh HTS -22.8
O=C(NN=Cc1ccc(N(CCCl)CCCl)cc1)c1cc(=O)[nH]c(=O)[nH]1	FGF22 binding-1 44
O=C(c1cccc2ccccc12)C1CCCN(Cc2ccon2)C1 (stereo not given)	FGF22 binding-1 2.2 | FGF22 binding-2 inactive | TSA no protein inactive
C[C@]12CCC3C(CC[C@H]4C[C@@H](O)CC[C@]34C)C1C[C@@H](O)C2=O (stereo not given in full)	rRNA inh HTS -23

Bioassay records as filed in PubChem.
